# From PubChem
# Only some compounds are listed: those with a hit (about 17% of all), similar ones and a draw of the others.
# S2 tox = cell viability loss in ATXN counter-screen; Potency, µM (titrated, usually from 56.7 µM), usual class: cytotoxic; S2 cells (HEK-293 line with an ATXN2-luciferase reporter) viability, CellTiter-Fluor protease fluorescence, 24 h; AID 651635; 400,000 compounds, 0.49% hits; note: nearly all actives have a fitted effect of over 40% in size
# TDP1 cell CPT = growth inhibition of DT40 Tdp1-/-;hTDP1 cells with camptothecin (screen for TDP1 inhibitors). chicken DT40 Tdp1-/-;hTDP1 cells + 20 nM CPT, ATP luminescence, 48 h. Potency, µM (doses to about 46.2 µM), inactives show at the highest dose activity change, negative = growth inhibition, most hits filed as inhibitors. 420,000 compounds, 12% hits. AID 686979; note: % is set by controls: 0 for no effect and ±100 for the full control effect; nearly all actives have a fitted effect of over 55% in size
#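 Chicken DT40 Tdp1-/- cells complemented with human TDP1, 400 cells/well, exposed to compounds plus 20 nM camptothecin for at least 48 h at 37 C; viability read as ATP content by CellTiter-Glo luminescence.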
# HepG2 tox = counter-screen for TGF-b inhibitors: cytotoxicity in HepG2 cells; HepG2 CAGA-GFP viability, ATP luminescence, 18 h; Potency, µM (series often up to 46.1 µM), inactives show top-dose activity change, negative = cytotoxicity, actives largely listed as cytotoxic; 410,000 compounds, 0.76% hits; AID 588856
#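 CellTiter-Glo luminescence gave cytotoxicity after 18 hours at 37 degrees C. The cells were HepG2 CAGA-GFP in 1% FBS DMEM, stimulated with 500 pg/mL TGF-beta after compound addition. %Activity was normalised to no-cell wells (complete cell-killing) and DMSO (no toxicity), and curves were fitted and classified.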
# ATXN2 expr inh = inhibitors of ATXN2 expression | HEK-293 ATXN2-luciferase reporter, luminescence, 24 h | Potency, µM (series often up to 57 µM), for inactives: at the top dose activity change, negative = inhibition, most hits filed as inhibitors | 360,000 compounds, 0.72% hits | AID 1745845; note: % is set by controls: 0 for no effect and ±100 for the full control effect; nearly all actives have a fitted effect of over 55% in size
#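 ATXN2-luciferase reporter cells (luciferase flanked by upstream and downstream ATXN2 gene portions) were treated 24 h at 37 °C with compounds at up to 57 uM. SteadyGlo luminescence gave expression; GF-AFC fluorescence gave viability.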
# DT40 TDP1 no CPT = qHTS for Inhibitors of human tyrosyl-DNA phosphodiesterase 1 (TDP1): qHTS in cells in absence of CPT. DT40 Tdp1-/- hTDP1 cells, no CPT, ATP luminescence, 48 h. Potency, µM (highest dose often 46.2 µM), for the others: at the highest dose activity change, negative = growth inhibition, actives largely listed as inhibitors. 420,000 compounds, 15% hits. AID 686978, 2013; note: % is set by controls: 0 for no effect and ±100 for the full control effect; nearly all actives have a fitted effect of over 55% in size
#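 DT40 Tdp1-/-;hTDP1 cells, no CPT (DMSO vehicle only), 400 cells/well; compounds pin-transferred; ≥48 hr, 37 °C; CellTiter-Glo 30 min RT dark, luminescence read.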
# TGFb inhibitor = blocks TGF-b signaling | 410,000 compounds, 1.2% hits | HepG2 CAGA-GFP TGF-b/SMAD3 reporter, GFP fluorescence, 18 h; TGF-beta stimulated, 500 pg/mL final | Potency, µM (doses to about 46.1 µM), inactives show at the highest dose activity, negative = inhibition, usual class: inhibitors | AID 588855; note: % is set by controls: 0 for no effect and ±100 for the full control effect; nearly all actives have a fitted effect of over 65% in size
#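 HEPG2 CAGA-GFP reporter cells (1000/well, DMEM with 1% FBS) received compounds, then recombinant TGF-beta at 500 pg/mL final for 18 hours at 37 degrees C. Per-cell GFP summed per well was normalised to unstimulated and stimulated DMSO controls before curve fitting.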
# * hit, by the source's call; i = inactive; ? = inconclusive; nt = not tested or not shown; ! = not active in a repeat; [ ] = dose if it differs, or a comment. Calls come from the whole dose curve; as a rule, active = well fitted curve in the direction sought with a large enough effect; inconclusive = small, poorly fitted or top-dose-only effect, or another doubt; inactive = no such curve, though single readings can be large; an effect the other way counts as inactive or inconclusive. Potency is the fitted concentration of half-maximal effect.
SMILES,S2 tox,TDP1 cell CPT,HepG2 tox,ATXN2 expr inh,DT40 TDP1 no CPT,TGFb inhibitor
CC(C)OC(=O)Nc1ccc2c(c1)N(C(=O)CCN1CCOCC1)c1ccccc1CC2,i,-27.3%,-2.7%,-24.0%,?,4.8%
Cc1cc(C)nc(S[C@@H]2C[C@@H](C(=O)N3CCCN(C)CC3)N(Cc3cc(F)ccc3F)C2)n1,i,-8.3%,nt,nt,-5.9%,nt
COc1ccc(Cl)cc1Nc1ncnc2sc(C)c(S(=O)(=O)N3CCC(C)CC3)c12,i,?,-13.3%,-15.5%,?,-5.7%
Cc1ccc(S(=O)(=O)Nc2cc(C(=O)NCCN(C)C)ccc2N2CCCCC2)cc1,?,?,-21.7%,-10.0%,16.4µM*,33.3%
CN(Cc1ccc(F)cc1)S(=O)(=O)c1nnc(NC(=O)c2ccc(F)cc2)s1,nt,?,-33.6%,nt,14.6µM*,?
CC1(C(=O)Nc2cccc3ncccc23)CCN1C(=O)C1(c2ccccc2)CC1 (stereo unspecified),i,-5.2%,11.1%,-3.4%,-5.3%,17.7%
CC(=O)c1ccc(-c2ccc([C@H]3[C@H]4C=CC[C@@H](C)[C@@H]4C(=O)N3Cc3ccccc3)c(F)c2)cc1,i,13µM*,-13.5%,-34.2%,13µM*,?
O=C1C(Cl)=C(Nc2cccc(O)c2)C(=O)N1Cc1ccccc1,i,23.1µM*,23.1%,-25.0%[11.3 µM],?,?
Cc1ccc(CSc2nc3c(c(=O)[nH]2)CCC3)cc1,i,-7.0%,-3.6%,30.6%,-3.6%,19.4%
CCCOc1cccc(C2C(C(=O)c3cccs3)=C(O)C(=O)N2CCN2CCOCC2)c1 (stereo unspecified),i,-3.5%,-2.6%,7.2%,3.5%,-18.5%
CN(C(=O)c1ccc(OC2CCN(Cc3ccccn3)CC2)cc1)C1CCCCC1,i,?,-16.3%,4.8%,-12.3%,-8.9%
Cc1snc(S(=O)(=O)/C(C#N)=N/Nc2cccc(C(F)(F)F)c2)c1C#N,i,16.4µM*,-25.7%,-9.9%,?,-22.1%
O=[N+]([O-])c1cc(/C=N/O)ccc1Oc1ccccc1Cl,i,2.5%,-22.7%,14.5%,-13.5%,-4.7%
COc1ccc(NC(=O)c2cccnc2N2CCCC2)cc1,i,?,-16.1%,-17.5%,?,25.5%
CCOCCCNC(=O)C1CCCN(c2ncnc3onc(C)c23)C1 (stereo unspecified),i,16.4µM*,-10.8%,-13.6%,20.6µM*,-18.5%
CC(=O)Nc1nc(CC(C)C)cc(-c2ccco2)c1C#N,i,1.1%,-2.5%,6.4%,12.5%,-2.2%
COc1ccc(-c2nc3ccc(Cl)cn3c2Cc2ccccc2C(F)(F)F)cc1OC,i,18.4µM*,-85.6%,5.3%,16.4µM*,?
O=C(O)C1C2C=CC(O2)C1C(=O)Nc1ccc(S(=O)(=O)Nc2ccccc2)cc1 (stereo unspecified),i,14.6µM*,-26.8%,-4.7%,?,0.4%
CCOC(=O)c1sc(NC(=O)c2ccc(S(=O)(=O)N3CCOCC3)cc2)cc1C,i,?,-28.7%,?,?,-4.5%
Cc1cccc(N(CC(=O)NCCC2=CCCCC2)S(C)(=O)=O)c1C,?,16.4µM*,-17.4%,-10.6%,?,-4.7%
Cc1ccc2[nH]cc(CCNC(=O)C3CCCO3)c2c1 (stereo unspecified),i,-10.2%,-16.4%,nt,-10.1%,-1.1%
O=C(c1ccc(COc2ccccc2Br)o1)N1CCN(c2ccccn2)CC1,nt,-24.8%,-16.8%,nt,-17.2%,26.7%
CCN(C(C)=O)c1cnc(C=NNC(N)=S)c2ccccc12,i,3.66µM*,-18.9%,?,4.61µM*,-11.0%
Cc1cc(=O)n(CC(=O)Nc2ccc(Cl)c(Cl)c2)c(-n2nc(C)cc2C)n1,nt,?,-31.2%,nt,16.4µM*,0.0%
O=C(NCCCN1CCCC1=O)C1CCN(S(=O)(=O)c2cc(C(F)(F)F)ccc2Cl)CC1,i,14.6µM*,2.2%,3.7%,?,7.7%
SMILES,S2 tox,TDP1 cell CPT,HepG2 tox,ATXN2 expr inh,DT40 TDP1 no CPT,TGFb inhibitor
COCCn1ccc2c(OCC(=O)Nc3ccccc3F)cccc2c1=O,?,?,2.4%,9.3%,?,-0.2%
Cc1cccn2c(=O)c(/C=C(\C#N)C(N)=O)c(Oc3ccccc3)nc12,i,?,-22.4%,nt,?,-13.9%
Cc1cc(C(=O)O)c2c(=O)n(C)c(=O)n(C)c2n1,i,0.6%,1.1%,11.5%,-14.6%,1.1%
COCCC(=O)N1CCC(Oc2ccc(C(=O)N3CCCCCC3)cc2)CC1,i,?,4.3%,0.6%,-32.9%,-1.9%
O=C(CCNC(=O)c1ccccc1Cl)NCC1CCCO1 (stereo unspecified),i,22.3%,4.8%,3.0%,0.6%,5.4%
COc1ccc(CN(C)C(=O)/C=C/c2ccc(S(=O)(=O)N3CCOCC3)cc2)cc1F,i,16.4µM*,-28.8%,1.3%,20.6µM*,-13.7%
COc1ccc(C(C)NC(=O)c2ccc([N+](=O)[O-])cc2)cc1OC (stereo unspecified),i,0.92µM*,-3.5%,4.7%,0.517µM*,0.0%
CCn1cc(C(=O)Nc2ccc(C(C)C)cc2)c2cc(OC)c(OC)cc2c1=O,i,?,-30.2%,-4.5%,16.4µM*,-26.8%
Cc1noc(C)c1S(=O)(=O)N(CC(=O)NCc1ccccc1Cl)c1ccc(C(C)C)cc1,i,?,-57.8%,-0.5%,?,?
O=C(COC(=O)c1cc([N+](=O)[O-])ccc1NCc1ccccc1)NC1CCCc2ccccc21 (stereo unspecified),i,?,-4.9%,-2.5%,?,-0.7%
Cc1ccccc1C1(CC(=O)N2CCN(C)CC2)CC(=O)N(Cc2ccncc2)C1=O (stereo unspecified),i,-12.7%[9.04 µM],nt,nt,-1.1%,nt
O=C(O)c1ccc(N/N=C/c2cc(Br)cs2)cc1,i,-1.5%,-24.0%,30.6%,-9.8%,16.2%
COC(=O)c1ccc(-c2cccc3c2OC(CNC(=O)c2ccc4c(c2)OCCO4)C3)nc1 (stereo unspecified),?,-21.9%,nt,nt,-7.8%,nt
COc1ccc(-c2csc(=Nc3c(C)n(C)n(-c4ccccc4)c3=O)n2C(C)(C)C)cc1,i,-2.3%,0.2%,-15.0%,-8.6%,4.2%
CCC(CC)C(=O)Nc1ccc2nc(SCc3ccccc3)sc2c1,?,16.4µM*,-17.8%,-4.5%,16.4µM*,-2.0%
